# Data as given in PubChem BioAssay (NCI).
# Compounds without any hit were thinned out: in the full panel of roughly 83,000, 20% have a hit.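 Single-concentration screen, 48 h exposure, 96-well plates. Endpoint: percent growth. Below 10 = active.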 A number with no mark means an inactive call. Active and inactive are the calls of the source.
# What was measured:
# Experiment in all cases: NCI-60 one-dose screen, 48 h (100 = growth as untreated, 0 = no growth, -100 = all killed)
# Details in all cases: 10 µM unless noted
# NCI-H23 lung = system: NCI-H23 lung
# NCI-H226 lung = system: NCI-H226 lung
# NCI-H322M lung = system: NCI-H322M lung
# HOP-62 NSCLC = system: HOP-62 NSCLC
# NCI-H460 lung = system: NCI-H460 lung
# HOP-92 NSCLC = system: HOP-92 NSCLC
# NCI-H522 lung = system: NCI-H522 lung
# A549/ATCC NSCLC = system: A549/ATCC NSCLC
# 786-0 renal = system: 786-0 renal
# COLO 205 colon = system: COLO 205 colon
# DU-145 prostate = system: DU-145 prostate
# K-562 leukemia = system: K-562 leukemia
# MALME-3M melanoma = system: MALME-3M melanoma
# MDA-MB-231 breast = system: MDA-MB-231 breast
# RXF 393 renal = system: RXF 393 renal
# SF-268 CNS = system: SF-268 CNS
# SF-295 CNS = system: SF-295 CNS
# SF-539 CNS = system: SF-539 CNS
# UACC-257 melanoma = system: UACC-257 melanoma
# M14 melanoma = system: M14 melanoma
SMILES,growth (NCI-H23 lung),growth (NCI-H226 lung),growth (NCI-H322M lung),growth (HOP-62 NSCLC),growth (NCI-H460 lung),growth (HOP-92 NSCLC),growth (NCI-H522 lung),growth (A549/ATCC NSCLC),growth (786-0 renal),growth (COLO 205 colon),growth (DU-145 prostate),growth (K-562 leukemia),growth (MALME-3M melanoma),growth (MDA-MB-231 breast),growth (RXF 393 renal),growth (SF-268 CNS),growth (SF-295 CNS),growth (SF-539 CNS),growth (UACC-257 melanoma),growth (M14 melanoma)
O=C1Nc2ccc(Br)cc2C12Oc1ccccc1C1CC(c3ccc(F)cc3)=NN12 (stereo not given),89%,83.1%,96.3%,104%,98.5%,109%,81%,91%,105%,109%,100%,84.7%,103%,105%,102%,85.5%,97.9%,91.9%,104%,103%
CCOC(=O)n1cc(-c2nonc2-c2cn(C)c3ncccc23)c2cc(F)ccc21,76%,57.8%,85.8%,89.8%,92.1%,58.8%,72%,70.1%,81.3%,96%,91.1%,61.2%,84.4%,68.2%,78.3%,74.2%,76%,77.9%,91.2%,93.8%
C#CCOc1ccc2ncnc(N3CCC(NC(=O)CCl)CC3)c2c1,71.6% [8.25 µM],2.28% [8.25 µM] (active),88.1% [8.25 µM],68.2% [8.25 µM],81.5% [8.25 µM],56.8% [8.25 µM],55.6% [8.25 µM],75.7% [8.25 µM],45.8% [8.25 µM],82.5% [8.25 µM],72.8% [8.25 µM],81.5% [8.25 µM],83.9% [8.25 µM],96.1% [8.25 µM],16% [8.25 µM],49.1% [8.25 µM],109% [8.25 µM],74.6% [8.25 µM],79.7% [8.25 µM],72.8% [8.25 µM]
CC(C)(C)c1cc(/C=N\NC(=O)/C=C/C=C/c2ccc3c(c2)OCO3)c(O)c(C(C)(C)C)c1,90.5%,75.9%,63.5%,66.8%,39.6%,88.5%,80.1%,87.5%,85.4%,94%,56%,59.9%,71.3%,79%,94.6%,67.4%,92.9%,87.5%,88%,73.3%
C#CC(F)(F)[C@]1(O)CC[C@H]2[C@@H]3CCC4=CC(=O)CCC4=C3[C@@H](c3ccc(C4CC4)cc3)C[C@@]21C,-53.3% (active),63.3%,88.4%,9.06% (active),57.1%,-60.2% (active),-70.1% (active),11.5%,-77.3% (active),29.5%,30.3%,14.3%,-71.7% (active),-10.3% (active),31.1%,-60.5% (active),-59.6% (active),-84.3% (active),77.8%,62.2%
O=C1/C(=C/c2ccccc2)SC(=S)N1CCc1ccc(O)cc1,98%,90.2%,97.1%,94%,99.4%,79.9%,54.8%,93.6%,89.5%,108%,90.1%,90.9%,92.2%,87.3%,101%,85.3%,97%,90.1%,98.9%,97.1%
COc1ccc(/C=C/C(=O)c2cc(O)ccc2O)cc1,95.8%,94.5%,111%,114%,96.6%,70.6%,-23.6% (active),78.6%,96.5%,99%,89.3%,66.4%,100%,77.4%,81.6%,84.4%,111%,88.4%,75.5%,105%
c1ccc(-c2cc3n4c(-c5ccccc5)nn(-c5ccccc5)c4cnc-3n2)cc1,58.1%,73.4%,23.6%,102%,54.9%,51.2%,9.2% (active),31.3%,75.5%,75.1%,38.6%,104%,60.1%,36.2%,-16.1% (active),46.1%,30.7%,48%,22.1%,71.4%
